Screening results (PubChem BioAssay)
A selection: hits, their analogues and other compounds. The true share with any hit is near 3.5%.
MITF inh: MITF inhibitors, primary screen, biochemical, AlphaScreen, human. Microphthalmia-associated transcription factor (Homo sapiens), O75030. AlphaScreen MITF homodimerization, bead proximity signal. inhibition, % at 2.6 µM. hit rate 0.91% among 650,000. AID 1259374, 2018; in the data active = inhibition above about 50%
Target sequence (O75030 whole entry, looked up): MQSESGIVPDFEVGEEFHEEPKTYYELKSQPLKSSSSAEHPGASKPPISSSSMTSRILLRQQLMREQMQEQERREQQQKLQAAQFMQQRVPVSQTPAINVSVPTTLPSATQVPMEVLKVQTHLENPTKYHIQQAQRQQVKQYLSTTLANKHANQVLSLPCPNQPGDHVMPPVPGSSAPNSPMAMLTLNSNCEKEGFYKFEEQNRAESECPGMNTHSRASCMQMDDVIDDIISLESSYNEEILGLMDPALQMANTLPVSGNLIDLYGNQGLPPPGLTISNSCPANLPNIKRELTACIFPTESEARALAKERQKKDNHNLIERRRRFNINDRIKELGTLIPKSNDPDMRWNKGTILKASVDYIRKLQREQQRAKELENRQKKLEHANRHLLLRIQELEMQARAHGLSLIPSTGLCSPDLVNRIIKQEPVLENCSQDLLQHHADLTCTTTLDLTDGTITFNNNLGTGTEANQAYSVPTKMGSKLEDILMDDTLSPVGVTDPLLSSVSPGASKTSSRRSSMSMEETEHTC
GPR151 activ: activators of human GPR151, primary screen, cell-based, PathHunter beta-arrestin, luminescence; PathHunter beta-arrestin GPR151 cells; hit rate 1% among 650,000; AID 1508602, 2020; G-protein coupled receptor 151 (Homo sapiens), Q8TDV0; activation, % at 11.2 µM; in the data active = activation above about 4.9%
TEAD-YAP block: TEAD-YAP interaction inhibition, primary screen, TEAD-YAP interaction inhibitor project, luminescence, HEK-TIYL cells. TEAD-Gal4/YAP UAS-luciferase luminescence. inhibition, % at 9.12 µM. hit rate 1.4% among 640,000; in the data active = inhibition above about 32%
FBW7 activator: FBW7 E3 ligase activators, primary screen, biochemical, AlphaScreen, human | F-box/WD repeat-containing protein 7 (Homo sapiens), Q969H0 | AlphaScreen FBW7–phospho-cyclin E peptide binding, activator screen | normalized activity (activation), % at 26.1 µM | hit rate 0.13% among 650,000; in the data active = normalized activity above about 1.9%;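 note: purified mutant Fbw7 with reduced substrate affinity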
A number is an active result; – = inactive; · = no result given.

SMILES | MITF inh | GPR151 activ | TEAD-YAP block | FBW7 activator
COc1cccc(-c2cnc3ccc(NCC4CC4)nn23)c1 | – | – | 47 | –
COc1ccc(C(=O)/C(=C/N2C=CC=CC2=C(C#N)C#N)c2ccco2)cc1 | – | – | 47.6 | –
COc1cccc(Nc2nc(-c3cc(OC)c(OC)c(OC)c3)nc3ccccc23)c1 | – | – | 37 | –
c1cncc(CNc2nc(N3CCOCC3)nc3c2ncn3-c2ccsc2)c1 | – | – | 45 | –
O=C(O)c1ccc2c(c1)C1C=CCC1C(c1cccc3ccccc13)N2 (stereo unspecified) | – | – | 49 | –
Cc1ccc(-c2csc(NC(=O)c3ccccc3C(=O)O)n2)cc1 | – | – | – | –
COCCCNC(=O)c1ccc2c(c1)nc(C)n2-c1cc(C)ccc1OC | – | – | 56 | –
CCCn1c(-c2ccccc2)c(CC)n2c3c(=O)n(C)c(=O)n(C)c3nc12 | – | – | – | –
Cc1cc(C(=O)COC(=O)c2ccccc2Br)c(C)n1CC1CCCO1 (stereo unspecified) | – | – | 92 | –
O=C(Nc1cccc(O)c1)c1ccc(Oc2ccccc2)cc1 | – | – | 93 | –
O=C(NCCc1ccccc1)c1ccc(Cl)cc1 | – | – | 64.1 | –
CSCc1ccc(C(=O)NC2CCCCCC2)cc1 | – | – | 47 | –
CCOc1cccc(/C=N/NC(=S)Nc2ccccc2[N+](=O)[O-])c1O | – | – | 71 | –
CN(C)c1cc2c(c(N(C)C)c1)C(=O)c1ccccc1C2=O | 54.2 | – | – | –
Cc1ccccc1C1(CC(=O)N(C)Cc2cccs2)CC(=O)N(Cc2ccncc2)C1=O (stereo unspecified) | – | – | – | –
N#Cc1ccc(OCC(=O)NN=C2CCCC2)cc1 | – | – | – | –
N[C@H](Cc1cccc(C(F)(F)F)c1)c1nc2ccc(-c3cn[nH]c3)cc2c(=O)[nH]1 | – | – | – | –
Cc1cccc(C)c1NC1=NC(=S)N(c2ccccc2)C1(C)Cc1ccccc1 (stereo unspecified) | – | – | – | –
Cc1cn2c(=O)c(C(=O)NOc3ncc(C(F)(F)F)cc3Cl)cnc2s1 | – | – | – | –
CCOC(=O)c1c(NC(=O)CN2CCN(CC)C(=O)C2=O)sc2c1CCCC2 | – | – | 44.5 | –
COc1ccc(C(=O)CSc2nc3sc4c(c3c(=O)n2-c2ccccc2)CCC4)cc1OC | – | – | – | –
CC(C)n1cnc2c(NCc3nc4ccccc4[nH]3)nc(Nc3ccncc3)nc21 | – | – | 90 | –
CCC(C)C(=O)C(=O)N1CCc2c(C(=O)OC)c(OCc3ccccn3)cc(=O)n2CC1 (stereo unspecified) | – | – | – | –
CC(C)(C)NC(=O)/C=C/c1cc([N+](=O)[O-])ccc1OC(F)F | – | – | – | –
Cc1ccc(-c2cnc3c(Nc4ccc(O)cc4)nccn23)cc1 | – | – | – | –
SMILES | MITF inh | GPR151 activ | TEAD-YAP block | FBW7 activator
Cc1cc2c(=O)n(CC(=O)N3CCC(C(N)=O)(N4CCCCC4)CC3)cnc2s1 | – | – | – | –
OCCCNc1cc(-c2cccc(C(F)(F)F)c2)nc(-c2ccccn2)n1 | – | – | 33 | –
O=C(NCc1ccccc1)c1c(Cl)nc(Cl)c(Cl)c1Cl | – | – | 47 | –
COc1cccc(C2C=C(c3cccc(Br)c3)Nc3nnnn32)c1 (stereo unspecified) | – | – | 49.0 | –
Nc1c(C(=O)Nc2ccccc2)sc2nc3c(cc12)C(=O)CCC3 | – | – | 32 | –
O=C(O)c1cn(-c2ccc(F)cc2F)c(=O)c2ccccc12 | – | – | – | –
CC(=O)Nc1ccc(/C=C2\CCc3ccccc3C2=O)cc1 | – | – | 70 | –
CCOc1ccc(NC(=O)COc2ccc(C(=O)NC3CCCCC3)cc2)cc1 | – | – | – | –
COc1ccc(C2=N/C(=C\c3ccc([N+](=O)[O-])cc3)C(=O)O2)cc1[N+](=O)[O-] | – | – | – | –
Cc1cnc(Nc2nc3ccccc3n2C)nc1Nc1ccc2c(c1)OCO2 | – | – | 32.3 | –
CCOC(=O)C1=C(C)NC2=C(C(=O)CCC2)C1c1coc2ccc(Cl)cc2c1=O (stereo unspecified) | – | – | – | 2.3
CC(C)(C)c1ncn(-c2ccc(Nc3nccc(-c4cn[nH]c4)n3)cc2)n1 | – | – | 63.0 | –
COc1ccccc1NC(=O)c1ccc(SCC(=O)N2CCC3(CC2)OCCO3)c([N+](=O)[O-])c1 | – | – | 38 | –
Cc1nc2ccccc2n1CCC(=O)N1CCC[C@@H]2CN(CCC(C)C)CC[C@H]21 | – | – | – | –
Cc1ncn(-c2ccc(Nc3ncc4cccc(-c5ccn[nH]5)c4n3)cc2)n1 | – | – | 33 | –
O=C(NC1CC1)C1CCN(C2CCN(Cc3cccc(OC4CCCC4)c3)CC2)CC1 | – | – | – | –
CCOc1cccc(/C=N/NC(=O)c2cc(-c3cccc([N+](=O)[O-])c3)n[nH]2)c1O | – | – | 60 | –
COc1cccc(C(=O)Nc2cc(C)on2)c1 | – | – | – | –
COC(=O)c1ccccc1C(=O)N1CCN(c2nc3ccc(SC)cc3s2)CC1 | – | – | 47 | –
COc1ccc(-c2cc(C(=O)N3C(C)CCCC3C)no2)cc1OC (stereo unspecified) | – | – | – | –
OCCCNc1ccc2ncc(-c3ccc(Oc4ccccc4)cc3)n2n1 | – | – | 50 | –
O=C(Cc1ccccc1)Nc1ccccc1C(=O)NCc1ccccc1 | – | – | – | –
OCCNc1nc(Cl)nc(Nc2ccc(-c3nc4ccccc4o3)cc2)n1 | – | – | – | –
CCOC(=O)c1cc(NC(=O)Cn2cc(C=O)c3ccccc32)ccc1Cl | – | – | 35.2 | –
N#C/C(=C\c1c(Cl)cccc1Cl)C(=O)NCC1CCCO1 (stereo unspecified) | – | – | – | –
SMILES | MITF inh | GPR151 activ | TEAD-YAP block | FBW7 activator
CC(C)C1CCC(Nc2ncc(-c3cccc(C(=O)NCCN(C)C)c3)n3ccnc23)CC1 (stereo unspecified) | – | – | 38.5 | –
Cc1cc([N+](=O)[O-])ccc1NC(=O)c1cnccn1 | – | – | – | –
CCOc1cc(C(=O)NCc2nnc(SCC(=O)N3CCc4ccccc43)n2-c2cc(C)ccc2C)cc(OCC)c1OCC | – | – | – | –
CN(C)S(=O)(=O)N1CCN(c2cc(-n3cccn3)ncn2)CC1 | – | – | – | –
O=C(Nc1ccccc1-c1nc2ccccc2[nH]1)C1CC1 | – | – | 38 | –
Cc1ccc(/C=N/NC(=O)c2cc(-c3ccccc3)n[nH]2)c(O)c1 | – | – | – | –
O=C(CSc1nnc(-c2ccc([N+](=O)[O-])cc2)o1)NC1CCCCC1 | – | – | – | –
O=C(CCl)N(Cc1ccccc1)C1CCS(=O)(=O)C1 (stereo unspecified) | – | – | 55.9 | –
Cc1ccc2c(c1)OC(c1cc(Cl)cc3c1OCOC3)C/C2=N/O (stereo unspecified) | – | – | – | –
O=C(COc1cccc(C(F)(F)F)c1)Nc1ccc2c(c1)OCO2 | – | – | – | –
Cc1ccc(Nc2nc(-c3c(C)nc4ncccn34)cs2)cc1 | – | – | 59.7 | –
